The results in this text go back to PubChem BioAssay (NCI).

Molecules are shown by their SMILES. Compounds without any hit were thinned out: in the full panel of roughly 83,000, 20% have a hit.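 Cells were grown in 96-well plates and exposed to the test compound at a single concentration for 48 hours; results are reported as percent growth, with values below 10 considered active.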 Unmarked numbers belong to inactive results. The source made the active and inactive calls.

Common to all, as to test: NCI-60 one-dose screen, 48 h (100 = growth as untreated, 0 = no growth, -100 = all killed)
Holding throughout (details): 10 µM unless noted

In test [1] the test system is NCI-H23 lung.
Test [2] has as its system NCI-H226 lung.
Test [3] concerns NCI-H322M lung.
Test [4] has as its system HOP-62 NSCLC.
The test system of test [5] is NCI-H460 lung.
In test [6] the test system is HOP-92 NSCLC.
Test [7] concerns NCI-H522 lung.
For test [8], the system named is A549/ATCC NSCLC.
Test [9] deals with 786-0 renal.
The test system of test [10] is COLO 205 colon.

As to `OC(c1cc2cc(Cl)c(Cl)cc2c2cc(C(F)(F)F)ccc12)C1CCCCN1` (stereo not given), the growth in [1] was -52.9% (active); in test [2], -72.3% (active); in [3] it was -8.7% (active); in test [4], -80.7% (active); in test [5], -71.8% (active); in test [6] it was -70.9% (active). The growth in test [7] was -78.4% (active); in test [8] it was -84% (active); in test [9], -78.1% (active); in [10], -88.2% (active).
Consider `COc1cccc(NC(=O)c2sc3nc(C)c(C(C)=O)cc3c2N)c1`, for which the growth was 65.5% in [1]; 83.7% in test [2]; 45.5% in [3]; 44.7% in test [4]; 10.8% in test [5]; 52% in test [6]. The growth was 40.1% in test [7], 20.5% in [8], 58.5% in test [9] and -1.6% (active) in [10].
Regarding `O=C1CSC(=S)N1CCc1ccc(O)cc1`, the growth in [1] is 95%; in [2] it was 108%; in [3] it was 98.1%; in test [4] it was 85.2%; in [5], 99%; in test [6] it was 66.9%. Further, the growth in test [7] is 46.8%; in test [8], 96.7%; in [9], 40%; in test [10] it was 106%.
As for `CCCCCCN(CCCCCC)CCC(O)c1ccc2ccccc2c1` (stereo not given), the growth in test [1] was 45.3%; in test [2] it was 79.2%; in test [3] it was 80.9%; in [4], 101%; in test [5] it was 51.5%; in test [6], 2.35% (active). In addition, the growth is 60.2% in test [7], 74.5% in test [8], 54.1% in [9] and 39.5% in [10].
Take `CCN(CC)c1ccc(-c2cc(-c3cc(OC)c(OC)c(OC)c3)nc(N3CCOCC3)c2C#N)cc1`: the growth in [1] was 56.2%; in [2], 8.07% (active); in test [3], 52.9%; in test [4] it was -40.5% (active); in [5] it was -1.44% (active); in test [6] it was -1.28% (active). Further, the growth was -15.6% (active) in test [7], 21.5% in [8], 0.298% (active) in [9] and 5.62% (active) in test [10].
`C=CC(=O)Nc1cccc(-c2nc(SC)nc(NCc3ccccc3)c2C#N)c1`: the growth in test [1] is 61.1%; in test [2] it was 46.8%; in [3] it was 73.8%; in test [4], 73.9%; in [5] it was 84%; in [6], 48.1%. The growth was 31.2% in test [7], 53.4% in test [8], 66% in [9] and 98% in [10].
Turning to `O=C1/C(=C/c2ccccc2O)N=C2SCCCN12`, the growth was 80.9% in test [1]; 97.2% in test [2]; 97.5% in [3]; 88.4% in [4]; 103% in test [5]; 80.9% in [6]. For the same compound, the growth in [7] was 79.7%; in [8] it was 101%; in test [9], 98.8%; in test [10], 99.9%.
Consider `CNC(=O)c1cc(Oc2ccc(NC(=O)Nc3ccc(Cl)c(OC(F)(F)F)c3)c(F)c2)ccn1`, for which the growth was 7.09% (active) in [1]; 31.5% in test [2]; 71.7% in [3]; 39% in test [4]; 37.4% in test [5]; 28.9% in [6]. Also, the growth in test [7] is 5.56% (active); in test [8] it was 24.7%; in test [9] it was 58%; in test [10], 6.8% (active).
On to `COc1cccc(-c2nc3sccn3c2-c2ccnc(NCCCNS(=O)(=O)c3c(Cl)cccc3Cl)c2)c1`, for which the growth in test [1] was 60.3%; in test [2], 51.8%; in test [3] it was 90.5%; in test [4], 85.6%; in test [5], 67.4%; in [6], 49.6%. Further, the growth in test [7] was 60.6%; in test [8], 60.3%; in test [9], 70.4%; in test [10], 55.9%.
As to `O=C(/C=C/c1cccc(Cl)c1)c1ccc(O)c(CN2CCN(c3cc4c(cc3F)c(=O)c(C(=O)O)cn4C3CC3)CC2)c1`, the growth was 56.4% in test [1]; 62% in [2]; 37.8% in test [3]; 37.2% in test [4]; 44% in test [5]; 21.8% in test [6]. For the same compound, the growth in [7] is 17.3%; in [8] it was 25.8%; in test [9], 33.6%; in [10], 136%.
With `O=C1c2ccccc2C(=O)c2c(N=Nc3[nH]c(=S)[nH]c3O)cccc21`, the growth in test [1] is 41.7%; in [2], 28.3%; in test [3], 40.1%; in test [4], 25%; in test [5], 7.32% (active); in test [6] it was 19.8%. Further, the growth in [7] was -6.34% (active); in [8] it was 24.3%; in test [9], 22.6%; in test [10], 19%.
With `COC(=O)[C@@H]1CCCN1C(=O)[C@@H]1CCCN1C(=O)[C@H](Cc1ccccc1)NC(=S)Nc1cc(C(F)(F)F)cc(C(F)(F)F)c1`, the growth was 89.2% in [1]; 80.2% in [2]; 89.7% in [3]; 89.8% in [4]; 84.8% in test [5]; 58.9% in test [6]. The growth in test [7] was -11.4% (active); in [8], 15.6%; in test [9], 82.4%; in test [10], 82.7%.
Turning to `COc1ccc(NC2=C(Sc3nc(C)cc(C)n3)C(=O)N(Cc3ccccc3)C2=O)cc1Cl`, the growth is 84.5% [30 µM] in test [1]; 79.9% [30 µM] in [2]; 111% [30 µM] in [3]; 96.3% [30 µM] in [4]; 60.7% [30 µM] in test [5]; 26.9% [30 µM] in test [6]. For the same compound, the growth in test [7] is 85.7% [30 µM]; in [8] it was 74.3% [30 µM]; in test [9], 80.4% [30 µM]; in test [10], 110% [30 µM].
